Common to all, as to experiment: glycan array binding signal (z-score within array); higher = stronger binding
What all share (conditions): glycan notation: IUPAC condensed, linker removed

For test [1], the target named is Fuc(a1-2)Gal(b1-3)GlcNAc. The gist of the method:
(§1)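 Negative Z-scores can be read as non-binding. The Z-score is calculated within each array and then averaged across arrays of one protein sequence at different concentrations or buffers and across linkers. Arrays, 3228 in all, were curated from the Consortium for Functional Glycomics database and kept only where the protein sequence was available.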

Test [2] concerns the target Fuc(a1-2)Gal(b1-4)[Fuc(a1-3)]GlcNAc(b1-3)Gal(b1-4)[Fuc(a1-3)]GlcNAc. The gist of the method:
as §1

Test [3] addresses Fuc(a1-3)[Gal(b1-4)]GlcNAc(b1-3)Gal(b1-3)[Fuc(a1-4)]GlcNAc. In short, it runs like this:
as §1

The target in test [4] is Fuc(a1-3)[Gal3S(b1-4)]Glc6S. The gist of the method: as §1
Test [5] addresses Gal(b1-3)GalNAc. In short, it runs like this: as §1
Test [6] has as its target Gal(b1-4)GlcNAc(b1-2)Man(a1-3)[Gal(b1-4)GlcNAc(b1-2)Man(a1-6)]Man(b1-4)GlcNAc(b1-4)GlcNAc. In short, it runs like this: as §1
Test [7] concerns the target Gal(b1-4)GlcNAc(b1-3)Gal(b1-4)[Fuc(a1-3)]GlcNAc(b1-3)Gal(b1-4)[Fuc(a1-3)]GlcNAc. The gist of the method:
as §1

Test [8] concerns the target Gal(b1-4)GlcNAc(b1-3)[GlcNAc(b1-6)]Gal(b1-4)GlcNAc. In short, it runs like this:
as §1

Test [9] deals with Gal(b1-4)GlcNAc(b1-6)[Gal(b1-3)]GalNAc. The gist of the method:
as §1

In test [10] the target is Gal3S(b1-4)[Fuc(a1-3)]Glc. The gist of the method:
as §1

The target in test [11] is Gal4S6S(b1-4)GlcNAc. In short, it runs like this: as §1
Test [12] deals with Glc(a1-6)Glc(a1-6)Glc. The gist of the method:
as §1

For test [13], the target named is GlcA(b1-6)Gal. The gist of the method: as §1
Test [14] deals with Man(a1-2)Man(a1-3)[Man(a1-2)Man(a1-6)]Man(a1-6)[Man(a1-2)Man(a1-2)Man(a1-3)]Man. In short, it runs like this: as §1
Test [15] concerns the target Man(a1-2)Man(a1-6)[Man(a1-3)]Man(a1-6)[Man(a1-2)Man(a1-2)Man(a1-3)]Man(b1-4)GlcNAc(b1-4)GlcNAc. In short, it runs like this: as §1
Test [16] has as its target Man(a1-3)[Man(a1-6)]Man. The gist of the method: as §1
The target in test [17] is Neu5Ac(a2-3)Gal(b1-3)GalNAc(b1-4)[Neu5Ac(a2-3)]Gal(b1-4)Glc. The gist of the method:
as §1

The target in test [18] is Neu5Ac(a2-3)Gal(b1-4)GlcNAc(b1-3)Gal(b1-3)GlcNAc. The gist of the method: as §1
Test [19] has as its target Neu5Ac(a2-3)Gal(b1-4)[Fuc(a1-3)]GlcNAc(b1-3)Gal. The gist of the method:
as §1

Test [20] has as its target Neu5Ac(a2-3)[GalNAc(b1-4)]Gal(b1-4)Glc. The gist of the method: as §1
For test [21], the target named is Neu5Ac(a2-6)Gal(b1-4)GlcNAc(b1-2)Man(a1-3)[GlcNAc(b1-2)Man(a1-6)]Man(b1-4)GlcNAc(b1-4)GlcNAc. The gist of the method: as §1
Test [22] concerns the target Neu5Ac(a2-6)GalNAc(b1-4)GlcNAc. The gist of the method: as §1

About 410 targets per protein were measured; listed, in parts, are those with the strongest signals and a random draw of the rest.

B1: RfpB (Mycobacterium tuberculosum), O05594 (protein)
chain: MAAGLVTASMSLSTAVAHAGPSPNWDAVAQCESGGNWAANTGNGKYGGLQFKPATWAAFGGVGNPAAASREQQIAVANRVLAEQGLDAWPTCGAASGLPIALWSKPAQGIKHAGPSPNWDAVAQCESGGNWAANTGNGKYGGLQFKPATWAAFGGVGNPAAASREQQIAVANRVLAEQGLDAWPTCGA
Take B1: the “glycan array binding signal (z-score)” value is 0.352 in test [1]; -0.487 in [2]; -0.065 in test [3]; 2.53 in [4]; -0.202 in test [5]; -0.1 in [6]. The “glycan array binding signal (z-score)” value in test [7] is 9.72; in test [8], 2.74; in [9], -0.262; in test [10], -0.568; in test [11], 0.03; in test [12], -0.239. The “glycan array binding signal (z-score)” value in test [13] was -0.284; in [14] it was -0.097; in test [15], -0.426; in test [16], 9.95; in test [17], 4.02; in [18] it was -0.23. The “glycan array binding signal (z-score)” value in test [19] was -0.07; in [20] it was -0.524; in test [21], -0.499; in [22] it was -0.639.

(Values after the supplement of paper PMC8728848.)
